# C diff HTS = inhibitors of Clostridium difficile growth; Clostridium difficile clinical isolate growth, OD600, 24 h; hits give low values; growth activity, negative = inhibition, % at 16 µg/mL (by protocol); actives 0.25% (n = 86,000);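 active = mean growth activity at or below -80% and every replicate also at or below -80%; inconclusive = mean at or below -80% but some replicate above -80%; inactive = mean growth activity above -80%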;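 note: 0% = DMSO wells and -100% = levofloxacin 16 µg/mL wells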
# T cruzi growth-1 = blocks T. cruzi growth in NIH3T3 culture; T. cruzi beta-gal in NIH3T3, GalScreen luminescence, 90 h; inhibition, % at 8.34 µM; actives 5.9% (n = 77,000); AID 624255;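 active = mean inhibition above about 93%, with at least 55% of replicates each passing it, limit read from the data, passing the limit was not always enough; inconclusive = only one of those two conditions holds; inactive = neither condition holds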
# T cruzi growth-2 = inhibitors of T. cruzi proliferation. shares compounds with T cruzi growth-1. actives 72% (n = 5,600). inhibition, % at 8.35 µM. T. cruzi beta-gal in NIH3T3, GalScreen luminescence, 90 h;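 active = mean replicate inhibition above about 95% and at least 55% of replicates individually reaching it, limit read from the data; inconclusive = only one of the two criteria is met; inactive = neither criterion is met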
# T cruzi growth-3 = inhibitors of T. cruzi proliferation. shares compounds with T cruzi growth-1. T. cruzi beta-gal in NIH3T3, GalScreen luminescence, 90 h. actives 21% (n = 5,600). inhibition, % at 2.09 µM. AID 651740;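 active = mean inhibition above about 95%, with at least 55% of replicates also reaching it, limit read from the data; inconclusive = meets just one of the two conditions; inactive = meets neither condition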;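 note: plate controls were neutral control median for no effect and positive control median for full effect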
# 3T3 cytotox = kills mouse NIH/3T3 fibroblasts; shares compounds with T cruzi growth-1; NIH/3T3 viability, CellTiter-Glo ATP luminescence, 90 h; cytotoxicity (signal decrease), % at 8.35 µM; actives 14% (n = 5,600); AID 651742;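 active = mean signal decrease across replicates above about 35% based on untreated-well scatter, with enough replicates individually passing, limit read from the data; inconclusive = no rule stated though some were filed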;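 note: 0% = median of neutral control wells and 100% = median of positive control wells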
# NIH3T3 tox 2 = cytotoxicity in mouse NIH/3T3 fibroblasts. shares compounds with T cruzi growth-1. NIH/3T3 viability, CellTiter-Glo ATP luminescence, 90 h. inhibition, % at 24.9 µM. actives 56% (n = 5,600);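 active = mean loss of cell viability signal at or above a set limit, and enough replicates individually reaching it; inconclusive = meets only the mean limit or only the replicate share; inactive = meets neither condition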;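 note: 0% = median of neutral control wells and 100% = median of positive control wells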
# * marks the source's active call; other numbers are inactive results; u = inconclusive; x = not tested or not shown; ! = not confirmed by another sample. This is one part of a sample in which hits are shown more often than they occur.
SMILES,C diff HTS,T cruzi growth-1,T cruzi growth-2,T cruzi growth-3,3T3 cytotox,NIH3T3 tox 2
CCCNC(=O)C[C@@H]1C[C@H]2c3cc(NC(=O)Nc4ccc(OC)cc4)ccc3O[C@H]2[C@H](CO)O1,2,42,x,x,x,x
C[C@@H]1CN([C@@H](C)CO)S(=O)(=O)c2ccc(C#CCN(C)C)cc2O[C@@H]1CN(C)Cc1ccccc1F,-1,84,x,x,x,x
COc1ccc(NC(=O)N(C)C[C@@H]2Oc3ccc(NC(=O)NC4CCCCC4)cc3CC(=O)N([C@@H](C)CO)C[C@H]2C)cc1,-10,-35,x,x,x,x
N#C[C@@H]1[C@@H](c2ccc(-c3ccc(F)cc3)cc2)[C@H](CO)N1c1nc(-c2ccccc2)cs1,6,103*,107*,71,11,25
C[C@@H]1CN([C@H](C)CO)C(=O)c2cc(NS(=O)(=O)c3ccc(F)cc3)ccc2O[C@@H](C)CCCCO[C@H]1CN(C)S(=O)(=O)c1ccc(F)cc1,-25,x,x,x,x,x
Cc1ccc(S(=O)(=O)N(C)C[C@@H]2Oc3ccc(NC(=O)Cn4cnnn4)cc3CC(=O)N([C@@H](C)CO)C[C@@H]2C)cc1,-1,-2,x,x,x,x
O=S(=O)(c1ccc(F)cc1)N1C[C@@H]2N[C@H](C1)C2c1ccc(-c2ccc(F)cc2)cc1 (stereo not given in full),9,x,x,x,x,x
O=C(C[C@H]1CC[C@H]2[C@@H](COC[C@H](O)CN2C(=O)Nc2ccc(C(F)(F)F)cc2)O1)NC1Cc2ccccc2C1,-90*!,121*,105*,53,51*,107*
COc1ccc(S(=O)(=O)N(C)C[C@H]2OCCCC[C@@H](C)Oc3ccc(NC(=O)Nc4ccc(F)cc4)cc3C(=O)N([C@@H](C)CO)C[C@H]2C)cc1,3,104,x,x,x,x
C[C@H](CO)N1C[C@H](C)[C@H](CN(C)C(=O)Nc2ccc(F)cc2)Oc2cc(-c3cccc(C(=O)N(C)C)c3)ccc2S1(=O)=O,-1,18,x,x,x,x
C[C@H]1CN([C@@H](C)CO)S(=O)(=O)c2ccc(C#CCN(C)C)cc2O[C@@H]1CN(C)Cc1cccnc1,-1,104*,110*,108*,8,15
CCC(=O)N1[C@H](C(=O)N[C@@H](C)c2ccccc2)[C@@H](CO)[C@@H]2Cn3c(cccc3=O)[C@@H]21,-2,x,x,x,x,x
C[C@H]1CN([C@@H](C)CO)C(=O)Cc2cc(NC(=O)C3CCCCC3)ccc2O[C@@H]1CN(C)C(=O)Nc1ccc(C(F)(F)F)cc1,6,-10,x,x,x,x
CCCC#Cc1ccc([C@@H]2[C@@H](CO)N3CCCCN(S(=O)(=O)CC)C[C@H]23)cc1,12,-5,x,x,x,x
Cc1ccc(S(=O)(=O)N(C)C[C@@H]2OCCCC[C@H](C)Oc3ccc(NC(=O)C4CCCCC4)cc3C(=O)N([C@H](C)CO)C[C@@H]2C)cc1,-3,80,x,x,x,x
O=C(c1ccccc1)N1CC[C@@H]2[C@H](CO)Nc3ccc(-c4ccccc4F)cc3[C@@H]21,58,103*,108*,88,11,26*
CN(C)C(=O)c1ccc(-c2ccc3c(c2)[C@@H]2[C@@H](CCN2Cc2ccc4c(c2)OCO4)[C@H](CO)N3)cc1,4,40,x,x,x,x
CCCNC(=O)N1CC(=O)N2[C@H](CO)[C@@H](c3ccc(C#CCC4CCCC4)cc3)[C@@H]2C1,-18,x,x,x,x,x
N#C[C@@H]1[C@H](c2ccccc2)[C@@H](CO)N1C(=O)c1cc(Cl)cc(Cl)c1,-1,38,x,x,x,x
COc1ccc(NC(=O)Nc2ccc3c(c2)C(=O)N([C@@H](C)CO)C[C@@H](C)[C@@H](CN(C)Cc2ccccc2)OCCCC[C@@H](C)O3)cc1,-3,92,x,x,x,x
N#Cc1ccc(-c2ccc3c(c2)[C@H]2[C@H](CCN2Cc2ccc4c(c2)OCO4)[C@H](CO)N3)cc1,-96*,u,106*,69,-6,105*
COc1ccccc1-c1ccc([C@H]2[C@H](CO)N3CCCCN(Cc4ccncc4)C[C@@H]23)cc1,-7,77,x,x,x,x
COc1ccc(C#Cc2ccc3c(c2)[C@@H]2[C@@H](CCN2C(=O)c2cnccn2)[C@@H](CO)N3)cc1,78,82,x,x,x,x
COc1ccc(NC(=O)Nc2ccc3c(c2)C(=O)N([C@@H](C)CO)C[C@@H](C)[C@H](CN(C)S(=O)(=O)c2ccc(F)cc2)OCCCC[C@@H](C)O3)cc1,2,u,109*,44,-25,11
CC(=O)N1CCCCN2[C@H](CO)[C@@H](c3ccc(C#Cc4ccccc4F)cc3)[C@H]2C1,-6,103*,75,44,46*,104*
SMILES,C diff HTS,T cruzi growth-1,T cruzi growth-2,T cruzi growth-3,3T3 cytotox,NIH3T3 tox 2
O=C(Nc1ccc2c(c1)OCO2)N[C@H]1CC[C@@H](CCNC(=O)C2CCOCC2)O[C@H]1CO,1,x,x,x,x,x
C[C@H](CO)N1C[C@H](C)[C@@H](CN(C)C(=O)NC2CCCC2)Oc2cc(C#Cc3ccc(F)cc3)ccc2S1(=O)=O,15,60,x,x,x,x
C[C@@H]1CN([C@H](C)CO)S(=O)(=O)c2ccc(C#Cc3ccccn3)cc2O[C@@H]1CN(C)Cc1cccc(F)c1,-3,122*,105*,86,25,70*
COc1cccc(NC(=O)N2C[C@@H](O)COC[C@H]3O[C@@H](CC(=O)NC4CCCC4)CC[C@@H]32)c1,x,23,x,x,x,x
C[C@@H]1CN([C@@H](C)CO)S(=O)(=O)c2ccc(C#CCN(C)C)cc2O[C@H]1CN(C)Cc1ccncc1,-1,107*,108*,u,27,46*
C[C@@H]1CN([C@H](C)CO)C(=O)c2cc(NS(=O)(=O)c3ccc(Cl)cc3)ccc2O[C@@H]1CN(C)Cc1ccc(C(=O)O)cc1,x,92,x,x,x,x
C[C@H]1CCCCO[C@H](CN(C)C(=O)Nc2cccc3ccccc23)[C@@H](C)CN([C@@H](C)CO)C(=O)c2cc(NC(=O)NC3CCCCC3)ccc2O1,-6,99*,108*,112*,-38,6
CN(C)c1ccc2c(c1)[C@@H]1C[C@@H](CC(=O)NCc3ccc4c(c3)OCO4)O[C@@H](CO)[C@@H]1O2,x,121*,106*,17,4,-1
CC(C)NC(=O)N1CC[C@@H]2[C@H]1c1cc(-c3ccc(F)cc3)ccc1N(C)[C@@H]2CO,22,108*,111*,85,-1,9
C[C@@H]1CN([C@H](C)CO)C(=O)Cc2cc(NC(=O)CCN3CCOCC3)ccc2O[C@H]1CN(C)Cc1ccc2c(c1)OCO2,5,28,x,x,x,x
OC[C@@H]1[C@H](c2ccc(C#CC3(O)CCCC3)cc2)[C@H]2CN(Cc3ccncc3)CCCCN12,-5,90,x,x,x,x
C[C@@H]1CN([C@@H](C)CO)C(=O)Cc2cc(N(C)C)ccc2O[C@H]1CN(C)C(=O)Nc1cccc2ccccc12,-1,-11,x,x,x,x
CN(C)C(=O)c1ccc(-c2ccc3c(c2)[C@H]2[C@H](CCN2C(=O)c2ccc4c(c2)OCO4)[C@@H](CO)N3)cc1,-6,101*,105*,74,0,1
O=C(NCC[C@H]1CC[C@H](NS(=O)(=O)Cc2ccccc2)[C@@H](CO)O1)C1CCCCC1,2,x,x,x,x,x
COc1ccc(S(=O)(=O)Nc2ccc3c(c2)C(=O)N([C@@H](C)CO)C[C@@H](C)[C@H](CN(C)C(=O)Nc2ccccc2)O3)cc1,-8,-5,x,x,x,x

# High-throughput results from PubChem BioAssay.
